Rows were chosen to be rich in hits. Some 2.4% of all compounds tested hit in one or more screens of this group.
D2 ag-1 – agonists of human D2 dopamine receptor; AID 485358; HEK293 T-REx D2 cells, calcium flux agonist mode; activation, % at 2 µM; P14416; 340,000 tested, 0.53% active;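 active means activation over 3 SD above normal in the single-dose calcium agonist read, cut at about 30% in these data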; further: 0% is about no effect
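Tetracycline-induced HEK293 T-REx cells with force-coupled D2 receptor, plated overnight at 30 C, loaded with no-wash calcium dye. After a 10 s baseline, compound was pin-added and calcium flux read kinetically for 180 s; calcium rises flagged agonists.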
D2 PAM-1 – human D2 receptor positive allosteric modulation; 360,000 tested, 0.23% active; P14416; AID 624464; DiscoveRx D2 beta-arrestin cells, luminescence, 90 min; 100% = 57 uM dopamine signal; potentiation, % (no concentration beside the values); in the data active means potentiation above about 50%; inconclusive means mostly about 30% to 49%
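PathHunter D2 cells, attached overnight at 37 deg C, received compound in DMSO plus dopamine at EC20 (50 nM final) for 90 min at 37 deg C. Beta-arrestin recruitment was read as luminescence after 1 h with detection reagent at ambient temperature.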
D2 PAM-2 – positive allosteric modulators of human D2 dopamine receptor; P14416; HEK293 T-REx D2, calcium flux, EC20 dopamine potentiation; potentiation, % at 10 µM; 340,000 tested, 0.34% active;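 active means potentiation over 3 SD above the plate norm, cut at about 30% in these data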; further: 0% is about no effect
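Cells plated with tetracycline inducer and held overnight at 30 C; calcium dye loaded 30–90 min at room temperature; baseline taken, compound added and read 180 s; EC20 dopamine then added and read 180 s.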
D2 ag-2 – human D2 receptor agonism in beta-arrestin assay. DiscoveRx PathHunter D2 beta-arrestin, luminescence, 90 min; 100% = 57 uM dopamine signal. activation, % (test concentration not listed). 360,000 tested, 0.084% active. AID 624465; in the data active means activation above about 40%; inconclusive means between about 15% and that limit
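DiscoveRx PathHunter D2 beta-arrestin cells (2,100/well) attached overnight, then compound-stimulated 90 min at 37 C in HBSS/10 mM HEPES/0.1% Tween-20 buffer; beta-galactosidase complementation read by luminescence after 1 h at ambient temperature. Dopamine 57 uM final (EC100) as control.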
D2 antagonist – D2 dopamine receptor (human) antagonism. P14416. HEK293 TREx D2 cells, calcium flux, dopamine EC80. inhibition, % at 10 µM. 340,000 tested, 2% active. AID 485344; in the data active means inhibition above about 30%; inactive means below that, where a call was filed; further: 0% is about no effect
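In this primary screen, negative modulation is detected by tracking calcium flux after an EC80 dopamine challenge in inducible HEK293 T-REx D2 cells preexposed to test compound for 180 s.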
D3 arrestin ag – D3 receptor agonism confirmed, beta-arrestin readout. shares compounds with D2 ag-1. DiscoveRx D3 beta-arrestin cells, luminescence, 90 min. Potency, µM (series often up to 76.9 µM), for inactives: at the top dose activation, usual class: activators. 2,300 tested, 4% active. AID 720506;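 further: potency means the concentration at half of the fitted maximal effect; 100% = dopamine control response; nearly all actives have a fitted effect of over 70% in size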
Target sequence (P35462 whole entry, looked up): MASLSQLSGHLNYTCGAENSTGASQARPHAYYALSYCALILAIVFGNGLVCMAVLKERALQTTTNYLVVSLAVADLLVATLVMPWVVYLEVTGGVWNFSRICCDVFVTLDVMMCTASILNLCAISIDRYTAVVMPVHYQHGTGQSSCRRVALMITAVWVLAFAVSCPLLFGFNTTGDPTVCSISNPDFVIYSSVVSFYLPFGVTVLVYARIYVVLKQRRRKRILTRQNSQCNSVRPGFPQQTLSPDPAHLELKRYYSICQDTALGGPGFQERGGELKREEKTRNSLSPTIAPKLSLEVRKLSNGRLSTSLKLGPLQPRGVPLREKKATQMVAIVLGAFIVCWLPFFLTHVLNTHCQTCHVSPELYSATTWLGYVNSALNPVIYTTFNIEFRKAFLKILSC
D2 ag-3 – counter-screen for D3 agonists: human D2 dopamine receptor agonism. shares compounds with D2 ag-1. DiscoveRx PathHunter D2 beta-arrestin, luminescence, 90 min; response scale: percent relative to full dopamine signal. Potency, µM (doses to about 76.9 µM), inactives show top-dose activation, most hits filed as activators. 2,300 tested, 5.9% active. AID 720507; further: potency means the concentration at half of the fitted maximal effect; % of control where 0% means no effect; nearly all actives have a fitted effect of over 70% in size
Numbers without * were called inactive; u = inconclusive; x = not tested or not shown; ! = not confirmed by another sample. Unless noted, the call rests on the fitted dose curve; in most records, active means well fitted activation curve with a large enough effect; inconclusive means small, poorly fitted or top-dose-only effect; inactive means flat fitted curve, though single readings scatter.

SMILES	D2 ag-1	D2 PAM-1	D2 PAM-2	D2 ag-2	D2 antagonist	D3 arrestin ag	D2 ag-3
COc1ccccc1CNC(=O)C(NS(=O)(=O)c1ccc2c(c1)CCN2C(C)=O)C(C)C (stereo not given)	-1	x	1	x	x	x	x
COc1ccc(CCNC(=O)CCc2c(C)nc3c(c(C)nn3-c3ccc(C)cc3)c2C)c(OC)c1	1	x	x	x	x	x	x
COCC(C)n1c(COc2ccccc2F)nnc1SCC(=O)c1c(N)n(C)c(=O)n(C)c1=O (stereo not given)	1	-7	15	-4	-7	x	x
CC(C)N1CCN(CC2COc3ccccc3O2)CC1 (stereo not given)	35*	-10	-10	-5	4	-7%	-1%
CCc1ccccc1NC(=O)Cn1c(=O)n(-c2ccc(C)cc2)c(=O)c2cc(OC)c(OC)cc21	0	x	0	x	x	x	x
O=C(c1cccs1)N1CCN(Cc2cccnc2)CC1	60*	14	-6	u	59*	-1%	u
O=C(Nc1ccccc1C(F)(F)F)N1CCN(c2ccccn2)CC1	50*	-1	-16	-5	19	0%	5%
COc1cccc(NC(=O)CN(C)C(=O)c2ccc3c(c2)C(=O)N(CCC(C)C)C3=O)c1	0	-1	8	2	-14	7%	3%
O=S(=O)(c1ccccc1F)N1CCN(CCOc2ccccc2)CC1	31*	-28	-21	-1	39*	21%	16%
CSc1ccc(NC(=O)C2CCN(c3ncccn3)CC2)cc1	-1	x	-5	x	x	x	x
Cc1ccc(-n2nc3c(N4CCC(C(=O)NC5CCCCC5)CC4)nnc(C)c3c2C)cc1	-1	x	-5	x	x	x	x
OC(COCc1ccc(Cl)cc1)CN1CCN(c2ccccn2)CC1 (stereo not given)	83*	-1	-24	45*	84*	u	u
CCOc1cc(CNC(=O)c2ccc3c(c2)nc2n3CCCCC2)ccc1OC	0	x	-5	x	x	x	x
CC1(C)CC(O)(CNCc2ccc3c(c2)OCO3)CCO1 (stereo not given)	70*	18	-22	u	88*	30%	u
Cc1cc2n(n1)CCCN2C(=O)Nc1ccc(C)c(Cl)c1	-1	x	-7	x	x	x	x
CCCNC(=O)C(Cc1ccc(Cl)cc1)NC(=O)c1ccc(C#N)cc1 (stereo not given)	0	-1	1	-9	2	-2%	-4%
Cc1ccc(S(=O)(=O)CCC(=O)Nc2cccc(S(=O)(=O)N3CCCCCC3)c2)cc1	-1	0	-7	-7	6	8%	11%
O=C(CN1C(=O)c2ccccc2C1=O)Nc1ccccc1N1CCOCC1	-1	-3	-1	4	-18	x	x
Cc1cc(O)c(C(C)C)cc1N=Nc1ccccc1C(=O)O	-1	-12	4	-5	9	x	x
CN(CC(=O)Nc1ccc(F)cc1)C(=O)Cn1c(=O)oc2ccccc21	0	5	5	3	11	-5%	-2%
COC(=O)c1ccc(OCC(O)CN2CCN(C(=O)c3ccco3)CC2)c(OC)c1 (stereo not given)	64*	14	-31	13	26	-8%	u
Cc1cc(C)cc(Nc2nc3ccccc3n3cnnc23)c1	x	x	2	x	x	x	x
Cc1ccccc1CNCCSc1nnnn1-c1ccccc1	-1	x	-24	x	x	x	x
CCOC(=O)c1c(C)c(C(=O)NCc2ccc(Cl)cc2)c(C)n1CC	1	x	-19	x	x	x	x
CC(C)CSc1ccccc1NC(=O)c1sc2nc(-c3ccncc3)ccc2c1N	2	x	10	x	x	x	x
CCOC(=O)c1cccc(NC(=O)N2CCC(CN3CCCCCC3)CC2)c1	0	x	x	x	x	x	x
